Test results reported in PubChem BioAssay (NCI).
About 83,000 compounds went through this panel and 20% of them were active in at least one assay; those are over-represented in the sample as a whole.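 Values shown are percent growth following 48 h exposure of cells in 96-well plates to a single concentration of compound; below 10 was considered active.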 Values without a mark were called inactive. The source made the active and inactive calls.

What was measured:
Assay in all cases: NCI-60 one-dose screen, 48 h (100 = growth as untreated, 0 = no growth, -100 = all killed)
Conditions in all cases: 10 µM unless noted
HCT-15 colon = tested on: HCT-15 colon
HT29 colon = tested on: HT29 colon
SNB-75 CNS = tested on: SNB-75 CNS
SNB-19 CNS = tested on: SNB-19 CNS
U251 CNS = tested on: U251 CNS
PC-3 prostate = tested on: PC-3 prostate
UACC-62 melanoma = tested on: UACC-62 melanoma
LOX IMVI melanoma = tested on: LOX IMVI melanoma
SK-MEL-28 melanoma = tested on: SK-MEL-28 melanoma
SK-MEL-5 melanoma = tested on: SK-MEL-5 melanoma

Structure (SMILES) | growth (HCT-15 colon) | growth (HT29 colon) | growth (SNB-75 CNS) [%] | growth (SNB-19 CNS) | growth (U251 CNS) | growth (PC-3 prostate) | growth (UACC-62 melanoma) | growth (LOX IMVI melanoma) | growth (SK-MEL-28 melanoma) | growth (SK-MEL-5 melanoma)
COc1ccc(Cn2cc(C#N)c(N)c2C(C)=O)cc1 | 98.5% | 112% | 84.5 | 85.8% | 109% | 105% | 87.1% | 98.6% | 109% | 
O=C(CSc1nnc(-c2ccc(Cl)cc2)n1-c1ccccc1)Nc1cccc(F)c1 | 67.8% | 48.1% |  | 48.3% | 14.1% | 62.1% | 93.5% | 0.1% (active) | 78% | 87.9%
CN1CCN(c2ccc(Nc3nc(NCCCNS(=O)(=O)c4ccccc4)c4sccc4n3)cc2)CC1 | 27.2% | -26.7% (active) |  | 56.6% | 13.2% | 68.9% | 13.2% | -22.2% (active) | -24.3% (active) | 24.9%
COC(=O)c1cccc(NC2=CC(=O)C(C)=C(C)C2=O)c1 | 93.8% | 110% |  | 96.2% | 94.7% | 79.7% | 96.2% | 61% | 111% | 96.3%
C#C[C@]1(O)CC[C@H]2[C@@H]3CC=C4c5sc(Nc6cc(C)cc(C)c6)nc5CC[C@]4(C)[C@H]3CC[C@@]21C | -37.1% (active) | 0.349% (active) |  | 14.8% | 8.96% (active) | -8.26% (active) | -16.4% (active) | -68.3% (active) | -37.9% (active) | -42.5% (active)
Cc1cccc(N2CCN(C3=C(Cl)C(=O)c4ncccc4C3=O)CC2)c1 | 24.8% | 104% |  | 79.5% | 85.2% | 72.9% | 74.3% | 24.2% | 92.1% | 95.2%
O=C1CSC(c2cn(-c3ccccc3)nc2-c2ccc(Cl)cc2)N1c1ccccc1 (centres undefined) | 101% | 106% |  | 112% | 106% | 99.7% | 99% | 100% | 118% | 99.4%
COc1ccc(-c2cc(-c3ccc(N4CCOCC4)cc3)n3c(n2)nc2ccccc23)cc1OC | 83.1% | 105% |  | 85.1% | 86.1% | 73% | 94.3% | 78.4% | 94.4% | 55.8%
N#Cc1c(-c2ccc(F)cc2)cc(-c2c[nH]c3ccccc23)nc1-c1c[nH]c2ccccc12 | 99.6% | 110% |  | 102% | 94.9% | 103% | 98.3% | 107% | 107% | 100%
CC(=O)OCCCCN1C=C/C(=C\C(=O)n2ccc3ccccc32)c2ccccc21 | 101% | 113% |  | 103% | 102% | 101% | 89.4% | 99.9% | 111% | 100%
C/C(CC1(O)C(=O)Nc2ccccc21)=N\O (centres undefined) | 95.4% | 104% |  | 103% | 98.8% | 88.6% | 99.7% | 90.4% | 108% | 99.9%
COc1ccccc1Cn1cc(C#N)c(N)c1C(=O)c1ccc(Br)cc1 | 86.6% | 107% |  | 84.9% | 102% | 96.8% | 69.7% | 94.6% | 100% | 96.7%
COc1ccc2[nH]cc(-c3nn4cc(-c5ccncc5)nc4s3)c2c1 | 37.8% | 66.6% |  | 75.3% | 67.9% | 45.7% | 63.8% | 57.8% | 112% | 67.4%
O=[N+]([O-])c1ccc(NC(=S)NNC(=S)Nc2ccc(Br)cc2)cc1 | 42.1% | 95% |  | 98.6% | 88.4% | 75.3% | 48.5% | 60.9% | 102% | 92.7%
CN1CCN(c2ccc(Nc3nc(NCCNC(=O)c4ccc(F)cc4)c4sccc4n3)cc2)CC1 | 28.2% | 32% |  | 91.8% | 37% | 72.2% | 33.8% | 8.7% (active) | -8.89% (active) | 25.2%
Brc1ccc(-c2cc(-c3ccc4c(c3)OCCO4)n[nH]2)s1 | 19.2% | 11.1% |  | 42.6% | 27.8% | 50% | 49.5% | 41.7% | 57.8% | 12.1%
C#C[C@]1(O)CC[C@H]2[C@@H]3CC=C4c5sc(Nc6ccc(C)cn6)nc5CC[C@]4(C)[C@H]3CC[C@@]21C | -45.6% (active) | 1.03% (active) |  | -21.2% (active) | -1.79% (active) | -27.3% (active) | -24.8% (active) | -61.7% (active) | -72.4% (active) | -93.1% (active)
Cc1ccc([C@H]2c3[nH]c4ccccc4c3C[C@H]3C(=O)N(CCCCCCC(=O)NO)CC(=O)N23)s1 | 93.6% | 56% |  | 62.7% | 65% | 61.9% | 33.3% | -93.2% (active) | 48.3% | 40.5%
N#CC1=C2NCCCNc3oc(nc3C#N)Cc3ccccc3CC(=N1)O2 | 74.8% | 102% |  | 93.2% | 96.1% | 91.9% | 87.5% | 8.01% (active) | 102% | 99.1%
Cn1cc(-c2cc3ncnc(Nc4ccc(NC(=O)Nc5cc(C(C)(C)C)on5)cc4)c3s2)cn1 | 27.9% | 16.7% |  | 56.4% | 37.9% | 28.5% | 22.2% | 6.08% (active) | 15% | 20.8%
Cc1ccccc1N1CCN(C2=C(Cl)C(=O)c3ncccc3C2=O)CC1 | 4.38% (active) | 94.9% | 82.6 | 74.9% | 71.3% | 66.1% | 66.2% | 1.19% (active) | 35.9% | 

Structure (SMILES) | growth (HCT-15 colon) | growth (HT29 colon) | growth (SNB-75 CNS) [%] | growth (SNB-19 CNS) | growth (U251 CNS) | growth (PC-3 prostate) | growth (UACC-62 melanoma) | growth (LOX IMVI melanoma) | growth (SK-MEL-28 melanoma) | growth (SK-MEL-5 melanoma)
CN(C)S(=O)(=O)c1ccc(-c2nc(C(Cl)Cl)nc3cc(-c4ccccc4)nn23)cc1 | 47.7% | 45.6% |  | 85.2% | 66.2% | 87.7% | 11.7% | 44.5% | -4.08% (active) | 92%
CC(C)NC(=O)c1cc(-c2ccc(NC(=O)Nc3ccc(F)c(C(F)(F)F)c3)cc2)nc2cccnc12 | 89.7% | 91% |  | 93.6% | 87.8% | 84.2% | 97% | 88.8% | 100% | 93.2%
CC[C@]12CC(C(=O)OC)=C3Nc4ccccc4[C@@]34CCN(C14)[C@@H]1c3cc4c(cc3O[C@@H]1[C@H]2O)NC1=C(C(=O)OC)C[C@@]2(CC)C3N(CC[C@@]143)C[C@H]1O[C@H]12 (some centres undefined) | 3.59% (active) | 12.2% |  | 14.2% | 19.2% | 10.1% | 8.9% (active) | -64.6% (active) | 20.7% | -75.7% (active)
N/C(=N\C(N)=N\c1nc2ccccc2s1)c1ccc(Cl)cc1 | 37.1% | 98.4% |  | 84% | 26.8% | 43.9% | 81.9% | 20.8% | 95.5% | 99.7%
CCNC(=O)Oc1ccc(/C(=C(/C)c2ccc(OC)cc2)c2ccc(OCCN3CCCCCC3)cc2)cc1 | -25.8% (active) | 10.5% |  | 61% | 38.8% | 31.3% | 41% | -6.62% (active) | 19.8% | 78.5%
O=C(N/N=C/c1cc2ccccc2nc1Cl)c1cc(-c2nc3ccccc3[nH]2)nc2ccccc12 | 82.9% | 90.3% |  | 95.3% | 92.2% | 81.6% | 75.1% | 88.9% | 99.2% | 
O=C(CCCCCCN1CC(=O)N2[C@@H](c3ccc(Cl)s3)c3[nH]c4ccccc4c3C[C@H]2C1=O)NO | 77.1% | 38.9% |  | 52.2% | 50.3% | 47.4% | 21.9% | -62.7% (active) | 37.2% | 19.7%
C#Cc1nc(/C=C/C(=O)NO)cs1 | 76.3% | 7.85% (active) |  | 93.4% | -5.41% (active) | 70.5% | 57.9% | -90.7% (active) | 60.9% | 63.3%
NS(=O)(=O)c1cccc(Nc2nc(SCC(=O)c3ccc(Cl)cc3)nc3c2CCC3)c1 | 96.7% | 109% | 87 | 62.5% | 63.9% | 93.9% | 97.1% | 86.2% | 104% | 
N#C/C(=C\c1ccc(-c2ccc(Cl)c(Cl)c2)o1)C(=O)Nc1ncc(Cc2ccc(Cl)cc2)s1 | 13.5% | 27.9% |  | 37.8% | 3.74% (active) | 36.7% | 48.6% | -79.8% (active) | 18.2% | 80.4%
CCN(CC)S(=O)(=O)c1ccc(-c2nc(C(Cl)Cl)nc3cc(C)nn23)cc1 | 1.86% (active) | 5.07% (active) |  | 46.2% | 8.28% (active) | 31.1% | 49.9% | 35.6% | 23.3% | 78.3%
CN1CCN(Cc2ccc(NC(=O)c3cncc(C#Cc4cnc5ccc(OCC(F)F)nn45)c3)cc2C(F)(F)F)CC1 | -57.4% (active) | -66% (active) |  | -31.7% (active) | -72.7% (active) | -19.4% (active) | -46.8% (active) | -91.2% (active) | -82.4% (active) | -95.7% (active)
O=C(CSc1nc2ccccc2c(=O)n1-c1ccccc1)Nc1ccc(S(=O)(=O)Nc2nccs2)cc1 | 66.5% | 69.5% |  | 43.7% | 2.78% (active) | 91% | 71.4% | 36.5% | 76.3% | 66.5%
CC[C@]12C=CCN3CC[C@@]4(c5ccc(OC)cc5N(C)[C@H]4[C@@](O)(C(=O)OC)[C@@H]1OC(=O)CCN1CCc4ccccc4C1)[C@@H]32 | 84.8% | 99% |  | 91.9% | 87.5% | 70.1% | 99% | 88.5% | 95% | 98.2%
CN1CCN(c2ccc(Nc3nc(NCCCNS(=O)(=O)c4ccc(C(F)(F)F)cc4)c4sccc4n3)cc2)CC1 | -72.7% (active) | -75.8% (active) |  | 17.5% | -83.4% (active) | 20.7% | -80.3% (active) | -83.6% (active) | -92.8% (active) | -95% (active)
CC(C)(C)OC(=O)Nc1ccc(-c2cccc(Oc3ccc4nnc(Cl)n4n3)c2)cc1 | 65% | 84.7% |  | 94.9% | 91.2% | 51.1% | 63.6% | 82.9% | 96.9% | 
O=C(Nc1ccccc1)Nc1nc2ccc([N+](=O)[O-])cc2[nH]1 | 40.9% | 84.4% |  | 66.3% | 55.5% | 45.8% | 44% | 57.2% | 61.6% | 
NS(=O)(=O)c1ccc(Nc2nc(N/N=C/C=C/c3ccccc3)nc(Nc3ccccc3)n2)cc1 | 45% | 34.6% |  | 48.4% | 51.1% | 47.5% | 66.4% | 27.3% | 60.3% | 40.3%
C#C[C@]1(O)CC[C@H]2[C@@H]3CC=C4c5sc(N6CCN(C)CC6)nc5CC[C@]4(C)[C@H]3CC[C@@]21C | 8.12% (active) | 5.26% (active) |  | 63.3% | 21.8% | 22.4% | 51.2% | 25.6% | 31% | 
CNC(=O)c1cc(N2CCc3cc(NC(=O)Nc4ccc(N5CCOCC5)c(C(F)(F)F)c4)ccc32)ccn1 | 5.54% (active) | 28.5% |  | 23.1% | 29.2% | 7.98% (active) | -29.8% (active) | 12.5% | 49.8% | 12.9%
O=C1[C@H]2Cc3c([nH]c4ccccc34)[C@H](c3ccc(Br)cc3)N2C(=O)CN1C1CCN(CC2CCCCC2)CC1 | 38.8% |  | 52.6 | 83.3% | 55.9% | 60.2% | 96.7% | -69.2% (active) | 97.6% | 69.6%
